Test results taken from PubChem BioAssay.
Several values for one entry are separate records, joined by “and”; a condition that tells them apart may be missing. Equal entries are not always repeated. The source holds several records for some structures; these can differ, active in one and inactive in another. Activity calls are given as the source filed them. Rule as the data show it, unless noted: active = inhibition above about 80%; inactive = the rest.

Legend:
[1] = viability rescue of complex I mutant cybrids, primary screen, cell-based, galactose medium, ATP luminescence (AID 1645843;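 active = z-score of at least 1.8 in each of two replicates, scored against plate mean and spread of sample wells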;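 also: positive z means more ATP and so rescue of galactose-driven cybrid death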); details: complex I mutant cybrid cells, 72 h, stronger effect = higher value
[2] = LFS_MB_P medulloblastoma growth inhibition, cell-based, chromothripsis tumors, cisplatin or BGB combos (AID 1671449); details: LFS_MB_P medulloblastoma cells;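 also: cells exposed for 96 hours; 0% = vehicle DMSO and 100% = killing by high DMSO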
[3] = HDN33 neuroblastoma growth inhibition, cell-based, chromothripsis tumors, cisplatin or BGB combos (AID 1671450); details: HDN33 neuroblastoma cells, stronger effect = higher value;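 also: cells exposed to compound for four days; 0% = vehicle DMSO and 100% = cell killing by high DMSO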
[4] = ICB984 medulloblastoma cell growth inhibition, synergistic combos for chromothripsis tumors, cisplatin or BGB combos (AID 1671451; call rule not given here;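 also: cells exposed for 96 hours before readout; 0% = vehicle DMSO and 100% = killing by high DMSO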); details: ICB984 medulloblastoma cells, drug combinations, stronger effect = higher value
[5] = LFS_MB_1R medulloblastoma cell growth inhibition, synergistic combos for chromothripsis tumors, cisplatin or BGB combos (AID 1671452); details: LFS_MB_1R medulloblastoma cells, stronger effect = higher value;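 also: cells exposed for 96 hours before readout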
[6] = HTB85 osteosarcoma cell growth inhibition, synergistic combos for chromothripsis tumors, BGB or cisplatin IC20 combos (AID 1671453); details: HTB85 osteosarcoma cells, drug combinations, stronger effect = higher value;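 also: cells exposed for 96 hours before readout; 0% = vehicle DMSO and 100% = high DMSO killing control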
[7] = CRL2098 osteosarcoma cell growth inhibition, synergistic combos for chromothripsis tumors, BGB or cisplatin IC20 combos (AID 1671454); details: CRL2098 osteosarcoma cells, drug combinations, stronger effect = higher value;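 also: cells exposed for 96 h before readout; 0% = vehicle DMSO and 100% = killing by high DMSO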
[8] = HD-MB03 medulloblastoma cell growth inhibition, synergistic combos for chromothripsis tumors, BGB or cisplatin IC20 combos (AID 1671455; in the data active = inhibition above about 83%;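 also: 0% = vehicle DMSO and 100% = high DMSO as cytotoxic control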); details: HD-MB03 medulloblastoma cells, stronger effect = higher value
[9] = UWB1.289 ovarian carcinoma cell growth inhibition, synergistic combos for chromothripsis tumors, BGB or cisplatin combos (AID 1671456); details: UWB1.289 ovarian carcinoma cells, stronger effect = higher value;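 also: cells exposed to compound for four days; 0% = vehicle DMSO and 100% = killing by high DMSO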
[10] = LFS_MB_2R medulloblastoma cell growth inhibition, synergistic combos for chromothripsis tumors, cisplatin combos (AID 1671457); details: LFS_MB_2R medulloblastoma cells, stronger effect = higher value;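 also: cells exposed to compound for four days before readout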
[11] = MDA-MB-436 breast carcinoma cell growth inhibition, synergistic combos for chromothripsis tumors, BGB or cisplatin combos (AID 1671458; call rule not given here;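 also: cells exposed for 96 hours; 0% = vehicle DMSO and 100% = killing by high DMSO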); details: MDA-MB-436 breast carcinoma growth inhibition, drug combinations, stronger effect = higher value
[12] = UWB1.289_BRCA1 ovarian cancer growth, cell-based, BGB or cisplatin combinations (AID 1671459); details: UWB1.289 BRCA1 ovarian carcinoma, drug combinations, stronger effect = higher value
[13] = human astrocyte viability loss, single and combined drugs, cytotoxicity control for chromothriptic childhood tumor combination screen, cell-based, BGB or cisplatin IC20 combos (AID 1671460); details: Human astrocytes, drug combinations, stronger effect = higher value;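 also: cells exposed to compounds for 96 hours before viability readout; 0% = vehicle and 100% = killing control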
[14] = growth inhibition of BT084 medulloblastoma cells, cell-based, ICGC_MB145, cisplatin and BGB IC40 combos (AID 1671461); details: drug combinations, stronger effect = higher value;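 also: cells exposed to drugs for 96 hours; 0% = vehicle DMSO and 100% = high DMSO full killing control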
[15] = growth inhibition of RCMB18 medulloblastoma cells, cell-based, cisplatin and BGB IC40 combos (AID 1671462); details: stronger effect = higher value;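 also: cells exposed to compound for four days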
[16] = growth inhibition of CRL1545 osteosarcoma cells, cell-based, cisplatin and BGB IC20 combos (AID 1671464); details: stronger effect = higher value;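 also: cells exposed to compound for 96 hours before readout; 0% = vehicle DMSO and 100% = high DMSO killing control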
[17] = measured here: combination with BGB IC40, at 0.05 µM
[18] = measured here: with BGB IC20 combination, at 0.5 µM
[19] = measured here: with cisplatin IC20 combination, at 0.5 µM
[20] = measured here: combination with cisplatin, at 0.5 µM
[21] = measured here: combination with cisplatin, at 5 µM

CC(CCCC(C)(C)O)CCNC(C)Cc1ccsc1 (centres undefined)
z-score [1]: -0.475 (inactive)

CCC1(O)C(=O)OCc2c1cc1n(c2=O)Cc2cc3ccccc3nc2-1 (centres undefined)
inhibition ([2]; at 0.5 µM, stronger effect = higher value): 88.2% (active) and 9.86% (inactive) | inhibition ([2]; measured here: combination with BGB IC20, at 0.005 µM): -1.21% and 5.58% | inhibition ([2]; measured here: combination with BGB IC40, at 0.005 µM): -28.3% and -33.2% | inhibition [2, 17]: -15.4% and -14.9% | inhibition ([2]; measured here: combination with cisplatin, at 0.5 µM, stronger effect = higher value): 109% and 46.9% | inhibition ([2]; measured here: combination with cisplatin, at 5 µM, stronger effect = higher value): 81.5% and 87.5% | inhibition ([3]; BGB combo, at 5 µM): 91.9% and 99.2% | inhibition ([3]; at 0.5 µM): 76.6% (inactive) and 90.4% (active) | inhibition ([3]; cisplatin combo, at 5 µM): 89.8% and 99.4% | inhibition [3, 18]: 83.3% and 91.4% | inhibition [3, 19]: 71% and 86.5% | inhibition ([3]; single agent, at 5 µM): 93% and 99% | inhibition ([4]; BGB IC20 combo, at 0.005 µM): -14.4% and -0.816% | inhibition ([4]; BGB IC40 combo, at 0.005 µM): 10.1% and 28.9% | inhibition ([4]; BGB IC40 combo, at 0.05 µM): 90.9% and 90.2% | inhibition ([4]; at 0.5 µM): 0.67% (inactive) and -18.7% (inactive) | inhibition ([4]; cisplatin combo, at 0.05 µM): 90.9% and 89.8% | inhibition ([4]; cisplatin combo, at 0.5 µM): 8.68% and -15.9% | inhibition ([4]; cisplatin combo, at 5 µM): -16.2% and -24.5% | inhibition ([4]; measured here: 5 uM single agent, at 5 µM): -7.75% and -12.5% | inhibition ([5]; at 0.5 µM): 18.3% (inactive) and 58.5% (inactive) | inhibition [5, 17]: -2.41% and -26.5% | inhibition [5, 20]: 67.3% and 77.9% | inhibition [5, 21]: 84.7% and 77.9% | inhibition ([6]; at 0.5 µM): 87% (active) and 98.3% (active) | inhibition ([6]; measured here: with BGB IC20, at 0.5 µM): 83.6% and 98.1% | inhibition ([6]; measured here: with BGB IC20, at 5 µM): 99.4% and 98.2% | inhibition ([6]; measured here: with cisplatin IC20, at 0.5 µM): 89.5% and 97.8% | inhibition ([6]; measured here: with cisplatin IC20, at 5 µM): 99.8% and 99.6% | inhibition ([6]; single agent, at 5 µM): 99.8% | inhibition ([7]; at 0.5 µM): 61.8% (inactive) and 62.7% (inactive) | inhibition ([7]; measured here: combination with BGB at IC20, at 0.5 µM): 62.5% and 76.9% | inhibition ([7]; measured here: combination with cisplatin at IC20, at 0.5 µM): 58% and 56.3% | inhibition ([8]; at 0.5 µM): 97.5% (active) and 99.2% (active) | inhibition ([8]; measured here: combo with BGB at IC20, at 0.5 µM): 96.5% and 99.2% | inhibition ([8]; measured here: combo with cisplatin at IC20, at 0.5 µM): 97.2% and 99.2% | inhibition ([9]; at 0.5 µM): 66.6% (inactive) and 83.3% (active) | inhibition ([9]; measured here: inhibition with BGB combination, at 0.05 µM): 12.6% and 11.7% | inhibition ([9]; measured here: inhibition with cisplatin combination, at 0.05 µM): 11.3% and 20.8% | inhibition ([10]; at 0.5 µM): 7.34% (inactive) and -4.41% (inactive) | inhibition [10, 20]: 19% and 21% | inhibition [10, 21]: 76.3% and 69.2% | inhibition ([11]; at 0.5 µM): 54.1% (inactive) and 72% (inactive) | inhibition ([11]; measured here: BGB combination, at 0.5 µM): 51.4% and 63.7% | inhibition ([11]; measured here: BGB combination, at 5 µM): 74.8% and 70.3% | inhibition ([11]; measured here: cisplatin combination, at 0.5 µM): 45.3% and 73.5% | inhibition ([11]; measured here: cisplatin combination, at 5 µM): 82.3% and 82.8% | inhibition ([12]; BGB combination, concentration series, at 5 µM): 99.4% and 98.3% | inhibition ([12]; at 0.5 µM): 67.6% (inactive) and 90.7% (active) | inhibition ([12]; cisplatin combination, concentration series, at 5 µM): 118% and 106% | inhibition ([13]; at 0.5 µM): 60.8% (inactive) and 77.6% (inactive) | inhibition ([13]; measured here: combo with BGB IC20, at 0.5 µM): 60.1% and 81.6% | inhibition ([13]; measured here: combo with cisplatin IC20, at 0.5 µM): 47.8% and 70.6% | inhibition ([14]; at 0.5 µM): 14.3% (inactive) and 17% (inactive) | inhibition ([14]; cisplatin combination, at 0.5 µM): 23.6% and 35.1% | inhibition ([14]; cisplatin combination, at 5 µM): 44.9% and 40.2% | inhibition ([14]; measured here: BGB IC40 combination 0.05 uM, at 0.05 µM): 23.9% and 38.2% | inhibition ([14]; single agent, at 5 µM): -2.08% and -14.2% | inhibition ([15]; at 0.5 µM): 7.46% (inactive) and 14.2% (inactive) | inhibition ([15]; cisplatin combo, at 5 µM): 72.3% and 80.4% | inhibition ([15]; measured here: BGB IC40 combination, at 0.05 µM): 5.45% and -12% | inhibition [15, 20]: 49.2% and 53.3% | inhibition ([15]; single agent, at 5 µM): 23.3% and 47.8% | inhibition ([16]; at 0.5 µM): 54% (inactive) and 96.2% (active) | inhibition [16, 18]: 77.9% and 98.4% | inhibition [16, 19]: 42.1% and 95.1% | inhibition ([16]; single agent, at 0.05 µM): 32% and 28.6% | inhibition ([16]; single agent, at 5 µM): 99.8% and 99.9%
